From PubChem BioAssay (NCI)
The panel holds about 79,000 compounds, 15% with a hit somewhere; the sample as a whole holds those more often. The source made the active and inactive calls. No stated cut-off is given here; in the data, active means growth inhibition above about 70%; inactive means the rest.

assay: NCI Yeast Anticancer Drug Screen. Data for the rad50 strain (AID 155);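 further: 0% = growth of vehicle-only cultures of the same strain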; settings: S. cerevisiae rad50 strain growth inhibition; at 50.0 µM; stronger effect = higher value
In short: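 Growth of the mutant yeast was measured after compound exposure and referenced to vehicle-treated cultures.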

SMILES	growth inhibition
CC1CNC(=S)O1 (stereo not given)	-18.2% (inactive)
COc1ccccc1/C=N\NC(C)=O	-9.9% (inactive)
CC(C)(C)OC(=O)NCCc1ccc(N)cc1	-18.1% (inactive)
COc1cc(-c2ccccc2)c(OC)cc1CCl	4.05% (inactive)
C=CCN1C(=O)c2ccccc2C1=O	24.3% (inactive)
CC(=O)Nc1ccc(F)c([N+](=O)[O-])c1	-6.45% (inactive)
O=C(CCC(=O)OCCCl)OCCCl	-3.4% (inactive)
Cc1nc2ccc(Cl)c(Cl)c2s1	2% (inactive)
CSc1nc(=S)c2[nH]c(=S)[nH]c2[nH]1	-1.2% (inactive)
N#CC(/C(CCCC(=O)Nc1cccc([N+](=O)[O-])c1)=N/NC(=O)c1cc2ccccc2cc1O)c1ccccc1 (stereo not given)	41.4% (inactive)
CCn1c(=O)c(C#N)c2n(CC)c3cc(C)c(C)cc3n2c1=O	-13.5% (inactive)
Cc1cccc(C)c1/[N+]([O-])=C/c1cccc([N+](=O)[O-])c1	-1.8% (inactive)
CC(=O)CCCCO	-6.8% (inactive)
Cc1ccc(S(=O)(=O)n2ccnc2)cc1	-46% (inactive)
CCCCCCCCC(C)(C)O	-3.15% (inactive)
Cc1ccc(C(=O)OCc2ccccc2CN2CCCCC2)cc1	1.6% (inactive)
COc1cc(NC(C)CCCN)c2nccc(C)c2c1 (stereo not given)	16.2% (inactive)
N#CC(C(=O)C(=O)Nc1cccc(C(F)(F)F)c1)c1c(Cl)cccc1Cl (stereo not given)	10.1% (inactive)
COC(=O)[C@]1(C)CCCn2c(=O)n(-c3ccccc3)c(=O)n21	13.9% (inactive)
CC1(C)Cc2ccccc2C(C)(Cl)C(=O)N1 (stereo not given)	-10.8% (inactive)

SMILES	growth inhibition
CC(=O)Oc1cc(C)c(OC(C)=O)c(C)c1C	-12.8% (inactive)
COCn1cnc2c(F)ncnc21	3.85% (inactive)
CCOC(=O)N1C(c2ccccc2)N(c2ccccc2)C(c2ccccc2)N1C(=O)OCC (stereo not given)	4.7% (inactive)
CSC1(SC)CCCCCCCCCCC1	-19.8% (inactive)
Cc1ccc(C(O)(c2ccc(C)cc2)C2CCCCC2=C(c2ccccc2)c2ccccc2)cc1 (stereo not given)	10.8% (inactive)
COc1cc(C(O)C(CO)Oc2c(OC)cc(C3OCC4C(c5cc(OC)c(O)c(OC)c5)OCC34)cc2OC)ccc1O (stereo not given)	20.1% (inactive)
Oc1ccc2ccccc2c1C(c1ccccc1)N1CCOCC1 (stereo not given)	-2.5% (inactive)
C/C=C/C(=O)OCCOc1ccccc1-c1ccccc1	15.5% (inactive)
O=C(NCCO)c1ccc(Cl)cc1	-23.6% (inactive)
COc1ccc(CCN=Cc2ccc(Cl)cc2)cc1OC	-3.55% (inactive)
Nc1cccc(N2N=C(C(=O)O)CC2=O)c1	-7% (inactive)
CN(NC(=O)c1ccccc1)C(=O)c1ccccc1	15.6% (inactive)
COC(=O)[C@]1(C)CCC[C@]2(C)c3ccc(C(C)=O)cc3C(=O)C[C@@H]12	-1.5% (inactive)
Cc1nc(C)c(N2CCN(Cc3ccccc3)CC2)c(=O)[nH]1	8.65% (inactive)
NC1=NC(c2ccccc2)N=C(Nc2ccccc2)N1 (stereo not given)	37.2% (inactive)
OCC1OC(n2ncc3c(Nc4ccccc4)ncnc32)C(O)C1O (stereo not given)	17.1% (inactive)
CC(O)CCNC(c1ccccc1)C(O)c1ccccc1 (stereo not given)	3% (inactive)
CCOP(=O)(OCC)/C(C#N)=C/c1cnc(-c2ccccc2)[nH]1	-38% (inactive)
Cc1cc2ncn(C3OC(CO)C(O)C3O)c2cc1C (stereo not given)	-2.7% (inactive)
Cc1cccc(NC(=O)CSc2nnc(Cc3ccccc3)o2)c1	-28.1% (inactive)
